# Reference: PubChem BioAssay AID1347414 (National Center for Advancing Translational Sciences (NCATS), 2020)
# Inconclusive results are not listed. The source made the active and inactive calls. The call rests on the fitted dose curve; in most records, active means well fitted inhibition curve with a large enough effect; inconclusive means small, poorly fitted or top-dose-only effect; inactive means no such curve, though single readings can be large or run the other way. Numbered stars: 1 amine (or outer) side, 2 acyl side, 3 side chain; on linkers, the order of the positions; unused ones are H or OH. Bridge positions count the residues as written; N and C are the ends. Square brackets hold non-standard residues; d marks the D form. Peptide text beside a SMILES is read from it. I, II: the chains in the order shown. Actinocin(9to1) = Cc1c2oc3c(C)ccc(C(=O)[*:1])c3nc-2c(C(=O)[*:2])c(N)c1=O; NMeV = CN[C@H](C(=O)O)C(C)C; Sar = CNCC(=O)O
# Test: qHTS to identify inhibitors of the type 1 interferon - major histocompatibility complex class I in skeletal muscle: Secondary screen by immunofluorescence; further: nearly all actives have a fitted effect of over 70% in size
# Conditions: C25cl48 myoblasts, IFN-b induced HLA-ABC immunofluorescence, 24 h; series mostly up to 49.8 µM
# How it was run: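 Immortalized human myoblasts C25cl48 were stimulated with 4.0 ng/ml IFN-beta and exposed to an 11-point 1:3 compound titration, top 50 uM, for 24 h at 37 C. They were then fixed and immunostained for HLA-ABC, and quantified by laser scanning cytometry.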
# Potency means the concentration at half of the fitted maximal effect.
row,Compound,Potency
1,C=CC(=O)N1CCc2ccc(-n3c(=O)ccc4cnc5ccc(-c6cnn(C)c6)cc5c43)cc21,2890 nM (active)
2,Cc1[nH]c2ccccc2c1CCNCc1ccc(/C=C/C(=O)NO)cc1,22.9 nM (active)
3,CNC(=O)c1nn(C)c2c1C(C)(C)Cc1cnc(Nc3ccc(N4CCN(C)CC4)cc3)nc1-2,5760 nM (active)
4,Cc1ccc([N+](=O)[O-])cc1S(=O)(=O)N(C)/N=C/c1cnc2ccc(Br)cn12,162 nM (active)
5,C=C1C(=O)O[C@@H]2[C@H]3O[C@]3(C)CCC=C(C)CC[C@@H]12,2890 nM (active)
6,COc1cc2c(cc1-c1c(C)noc1C)ncc1[nH]c(=O)n([C@H](C)c3ccccn3)c12,4080 nM (active)
7,N#CCNC(=O)c1ccc(-c2ccnc(Nc3ccc(N4CCOCC4)cc3)n2)cc1,1620 nM (active)
8,CC[C@]1(O)C[C@H]2CN(CCc3c([nH]c4ccccc34)[C@@](C(=O)OC)(c3cc4c(cc3OC)N(C=O)[C@H]3[C@@](O)(C(=O)OC)[C@H](OC(C)=O)[C@]5(CC)C=CCN6CC[C@]43[C@@H]65)C2)C1,inactive
9,OCCCNc1cc(-c2ccnc(Nc3cccc(Cl)c3)n2)ccn1,81.4 nM (active)
10,Nc1nc(Nc2ccc(S(N)(=O)=O)cc2)nn1C(=O)c1c(F)cccc1F,2050 nM (active)
11,CN1C/C=C/CCOc2cccc(c2)-c2ccnc(n2)Nc2cccc(c2)C1,115 nM (active)
12,C1=C/COCc2cc(ccc2OCCN2CCCC2)Nc2nccc(n2)-c2cccc(c2)COC/1,1290 nM (active)
13,Cc1sc2c(c1C)C(c1ccc(Cl)cc1)=N[C@@H](CC(=O)Nc1ccc(OCCOCCOCCOCCNc3cccc4c3C(=O)N(C3CCC(=O)NC3=O)C4=O)cc1)c1nnc(C)n1-2 (some centres not stated),91.4 nM (active)
14,Cc1c[nH]c2nc(Nc3ccc(N4CCN(C)CC4)c(F)c3)nc(-c3cccc(CC#N)c3)c12,1620 nM (active)
15,Cc1cc(O)c(-c2ccc([C@@H](C)CN(C)C)cc2)c2c1[nH]c(=O)c1sccc12,81.4 nM (active)
16,CC(C)C[C@H](NC(=O)[C@H](CCc1ccccc1)NC(=O)CN1CCOCC1)C(=O)N[C@@H](Cc1ccccc1)C(=O)N[C@@H](CC(C)C)C(=O)[C@@]1(C)CO1,64.7 nM (active)
17,COC1CC(C(=O)c2ccc3c(N)ncc(-c4ccc(-c5cnn(C)c5)cc4)c3n2)C1 (configuration not stated),inactive
18,O=C1NC(=O)[C@@H](c2c[nH]c3ccccc23)[C@H]1c1cn2c3c(cccc13)CCC2,inactive
19,O=C(/C=C\n1cnc(-c2cc(C(F)(F)F)cc(C(F)(F)F)c2)n1)NNc1cnccn1,324 nM (active)

row,Compound,Potency
1,COc1cc(Nc2ncc(F)c(Nc3ccc4c(n3)NC(=O)C(C)(C)O4)n2)cc(OC)c1OC,inactive
2,CCC[C@H](NC(=O)/C(C#N)=C/c1cccc(Br)n1)c1ccccc1,6470 nM (active)
3,COCCN1CCN(Cc2ccc(-c3n[nH]c4c3C(=O)c3c(NC(=O)NN5CCOCC5)cccc3-4)cc2)CC1,51.4 nM (active)
4,Fc1ccc(CNc2ncnc3ccc(F)cc23)cc1,inactive
5,CC(=O)c1cnc2ccc(-c3cc(Cl)c(O)c(Cl)c3)nc2c1NC1CCC(CN(C)C)CC1 (configuration not stated),45.8 nM (active)
6,C=C1C(=O)O[C@H]2C[C@H](C)C(/C=C/C(C)=O)=CC[C@H]12,5760 nM (active)
7,CN(c1ncccc1CNc1nc(Nc2ccc3c(c2)CC(=O)N3)ncc1C(F)(F)F)S(C)(=O)=O,5760 nM (active)
8,CN1CCN(C(=O)c2ccc3cc(CCNc4ncnc5ccc(C#N)cc45)ccc3c2)CC1,inactive
9,COc1nnc2ccc(N3CCC(c4ccc(OCCN5CCN(C)C(=O)[C@H]5C)cc4)CC3)nn12,14.5 nM (active)
10,COC(=O)C[C@](O)(CCCC(C)(C)O)C(=O)O[C@@H]1C(OC)=C[C@]23CCCN2CCc2cc4c(cc2[C@H]13)OCO4,28.9 nM (active)
11,"Cc1c2oc3c(C)ccc(C(=O)N[C@@H]4C(=O)N[C@H](C(C)C)C(=O)N5CCC[C@H]5C(=O)N(C)CC(=O)N(C)[C@@H](C(C)C)C(=O)O[C@@H]4C)c3nc-2c(C(=O)N[C@@H]2C(=O)N[C@H](C(C)C)C(=O)N3CCC[C@H]3C(=O)N(C)CC(=O)N(C)[C@@H](C(C)C)C(=O)O[C@@H]2C)c(N)c1=O (I: T[dV]P[Sar][NMeV] / II: T[dV]P[Sar][NMeV]; ester I:1-I:C, II:1-II:C; linker I:N-II:N via Actinocin(9to1))",57.6 nM (active)
12,CN1CCN(Cc2ccc(NC(=O)Nc3ccc(Oc4cc(NC(=O)C5CC5)ncn4)cc3)cc2C(F)(F)F)CC1,64.7 nM (active)
13,Cc1ccc(C(=O)Nc2ccc(CN3CCN(C)CC3)c(C(F)(F)F)c2)cc1C#Cc1cnc2[nH]ncc2c1,726 nM (active)
14,CC(C)(C)c1ccc(S(=O)(=O)/C=C/C#N)cc1,2290 nM (active)
15,CC[C@@]1(O)C(=O)OCc2c1cc1n(c2=O)Cc2cc3cc(O)ccc3nc2-1,1620 nM (active)
16,CNC(=O)c1ccc(Nc2ncc(C(F)(F)F)c(NCc3nccnc3N(C)S(C)(=O)=O)n2)cc1,6470 nM (active)
17,O=C(/C=C/c1ccc(CN(CCO)CCc2c[nH]c3ccccc23)cc1)NO,36.4 nM (active)
18,COc1ccc(-c2nc(N3CCOCC3)c3sc(CN(C)c4ncc(C(=O)NO)cn4)cc3n2)cn1,5.8 nM (active)
